Experiments:
Test in all cases: DAPPL (digital affinity profiling via proximity ligation, sequencing); 10 mM Tris-HCl pH 7.5, 50 mM NaCl, 1 mM DTT, 4% glycerol, room temperature, 30 min; GST-TFs on glutathione beads, 16-mer random dsDNA library, 0.1% formaldehyde crosslink after washing; high values mean tight binding
Conditions in all cases: protein: recombinant; tags: N-terminal GST; dsDNA, one strand shown
FLI1 = target: T1, FLI1 (Homo sapiens, UniProt Q01543 1-452)
T1 sequence: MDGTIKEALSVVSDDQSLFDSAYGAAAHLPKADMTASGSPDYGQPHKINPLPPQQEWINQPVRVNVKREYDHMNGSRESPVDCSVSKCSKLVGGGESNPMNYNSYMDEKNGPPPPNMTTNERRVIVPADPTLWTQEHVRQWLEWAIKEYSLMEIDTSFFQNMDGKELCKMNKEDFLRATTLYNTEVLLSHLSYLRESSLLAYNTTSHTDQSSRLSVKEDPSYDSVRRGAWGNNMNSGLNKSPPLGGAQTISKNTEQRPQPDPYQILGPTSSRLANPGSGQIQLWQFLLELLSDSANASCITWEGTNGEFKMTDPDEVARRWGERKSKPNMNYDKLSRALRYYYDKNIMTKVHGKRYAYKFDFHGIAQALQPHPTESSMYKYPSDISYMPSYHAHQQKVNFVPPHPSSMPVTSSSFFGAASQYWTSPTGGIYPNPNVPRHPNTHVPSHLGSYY
How it was run: (§1)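 Human transcription factors carrying a GST fusion were produced in yeast, bound to glutathione beads, tagged with DNA barcodes and pooled together with a tag-only sample. Each pool was held with 200 nmole of a random double-stranded 16-mer DNA library in Tris/NaCl/DTT/glycerol buffer for 30 min at room temperature, then washed, crosslinked in 0.1% formaldehyde, proximity-ligated with BsaI/T4 ligase (1 h, 37 °C), PCR-amplified and sequenced on an Illumina NextSeq500. Binding signal is the read frequency of each hexamer for a given factor divided by its frequency in the tag-only sample.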

ERG = target: T2, ERG (Homo sapiens, UniProt P11308 1-479)
T2 sequence: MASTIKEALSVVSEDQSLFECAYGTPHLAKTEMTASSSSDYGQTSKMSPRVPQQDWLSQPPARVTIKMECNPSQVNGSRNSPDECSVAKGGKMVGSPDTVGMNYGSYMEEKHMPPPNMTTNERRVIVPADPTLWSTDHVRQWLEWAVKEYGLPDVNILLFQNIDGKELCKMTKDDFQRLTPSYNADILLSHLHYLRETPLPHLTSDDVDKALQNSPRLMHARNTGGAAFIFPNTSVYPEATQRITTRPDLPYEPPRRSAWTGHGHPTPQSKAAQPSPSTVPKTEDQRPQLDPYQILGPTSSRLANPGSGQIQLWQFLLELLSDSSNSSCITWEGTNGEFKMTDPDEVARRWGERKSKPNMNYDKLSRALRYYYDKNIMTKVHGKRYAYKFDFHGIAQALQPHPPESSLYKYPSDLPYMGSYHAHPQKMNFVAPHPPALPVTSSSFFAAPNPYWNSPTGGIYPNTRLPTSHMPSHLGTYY
How it was run: as §1

EHF = target: T3, EHF (Homo sapiens, UniProt Q9NZC4 1-300)
T3 sequence: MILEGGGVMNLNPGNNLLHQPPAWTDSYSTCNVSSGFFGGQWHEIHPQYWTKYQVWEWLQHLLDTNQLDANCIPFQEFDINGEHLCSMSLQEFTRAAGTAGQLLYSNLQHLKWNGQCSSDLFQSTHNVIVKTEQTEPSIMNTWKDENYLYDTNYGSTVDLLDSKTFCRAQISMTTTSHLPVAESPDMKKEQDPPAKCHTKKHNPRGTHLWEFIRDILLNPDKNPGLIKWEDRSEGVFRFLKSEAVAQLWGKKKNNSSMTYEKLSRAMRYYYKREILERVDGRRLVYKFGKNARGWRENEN
How it was run: as §1

SPIB = SPIB (Homo sapiens, UniProt Q01892 1-262)
How it was run: as §1

FEV = target: T4, FEV (Homo sapiens, UniProt Q99581 1-238)
T4 sequence: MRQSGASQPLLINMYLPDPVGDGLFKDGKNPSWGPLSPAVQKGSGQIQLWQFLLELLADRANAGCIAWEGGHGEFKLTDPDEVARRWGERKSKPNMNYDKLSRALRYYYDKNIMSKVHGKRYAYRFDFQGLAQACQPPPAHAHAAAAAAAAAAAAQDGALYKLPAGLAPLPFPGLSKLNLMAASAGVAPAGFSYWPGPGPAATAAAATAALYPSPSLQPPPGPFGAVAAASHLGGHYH
How it was run: as §1

ETV5 = ETV5 (Homo sapiens, UniProt P41161 1-510)
How it was run: as §1

SPIC = target: T5, SPIC (Homo sapiens, UniProt Q8N5J4 1-248)
T5 sequence: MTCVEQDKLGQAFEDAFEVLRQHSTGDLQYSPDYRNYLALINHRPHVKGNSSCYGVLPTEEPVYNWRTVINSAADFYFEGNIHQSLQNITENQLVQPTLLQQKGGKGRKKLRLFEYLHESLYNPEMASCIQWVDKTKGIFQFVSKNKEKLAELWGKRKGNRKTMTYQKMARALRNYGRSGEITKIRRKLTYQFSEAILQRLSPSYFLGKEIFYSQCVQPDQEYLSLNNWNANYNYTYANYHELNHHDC
How it was run: as §1

ETV1 = ETV1 (Homo sapiens, UniProt P50549 1-477)
How it was run: as §1

ETV3L = target: T6, ETV3L (Homo sapiens, UniProt Q6ZN32 1-361)
T6 sequence: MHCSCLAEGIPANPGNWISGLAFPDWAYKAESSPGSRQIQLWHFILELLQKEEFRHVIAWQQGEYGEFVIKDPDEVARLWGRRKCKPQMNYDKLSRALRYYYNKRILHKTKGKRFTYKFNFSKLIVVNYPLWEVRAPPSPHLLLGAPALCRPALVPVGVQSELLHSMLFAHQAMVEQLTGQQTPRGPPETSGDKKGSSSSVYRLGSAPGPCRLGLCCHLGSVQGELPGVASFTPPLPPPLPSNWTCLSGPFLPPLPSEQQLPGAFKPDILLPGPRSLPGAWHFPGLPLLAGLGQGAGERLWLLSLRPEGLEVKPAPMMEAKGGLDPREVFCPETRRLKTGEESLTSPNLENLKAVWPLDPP
How it was run: as §1

ETS2 = target: T7, ETS2 (Homo sapiens, UniProt P15036 1-469)
T7 sequence: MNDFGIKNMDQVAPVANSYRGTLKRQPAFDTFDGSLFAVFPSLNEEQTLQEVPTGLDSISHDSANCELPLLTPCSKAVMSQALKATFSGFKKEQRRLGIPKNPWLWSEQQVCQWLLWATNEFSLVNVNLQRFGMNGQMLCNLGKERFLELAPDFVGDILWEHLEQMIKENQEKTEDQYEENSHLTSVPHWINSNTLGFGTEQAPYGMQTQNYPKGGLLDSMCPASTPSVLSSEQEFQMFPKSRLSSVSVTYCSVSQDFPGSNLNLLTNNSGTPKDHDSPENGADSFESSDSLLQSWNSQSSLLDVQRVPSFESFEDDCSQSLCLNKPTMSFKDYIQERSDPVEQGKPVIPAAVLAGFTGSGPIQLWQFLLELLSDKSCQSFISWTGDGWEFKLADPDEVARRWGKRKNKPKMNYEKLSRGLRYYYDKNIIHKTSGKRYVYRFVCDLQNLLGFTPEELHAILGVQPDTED
How it was run: as §1

SPDEF = target: T8, SPDEF (Homo sapiens, UniProt O95238 1-335)
T8 sequence: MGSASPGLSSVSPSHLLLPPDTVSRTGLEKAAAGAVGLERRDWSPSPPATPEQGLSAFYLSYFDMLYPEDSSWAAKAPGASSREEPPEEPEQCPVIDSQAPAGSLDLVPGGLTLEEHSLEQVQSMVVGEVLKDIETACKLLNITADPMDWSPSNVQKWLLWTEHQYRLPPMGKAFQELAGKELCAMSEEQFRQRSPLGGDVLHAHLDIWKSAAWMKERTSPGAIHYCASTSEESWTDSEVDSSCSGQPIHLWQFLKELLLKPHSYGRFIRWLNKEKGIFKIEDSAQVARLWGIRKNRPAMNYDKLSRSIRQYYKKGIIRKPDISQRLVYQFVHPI
How it was run: as §1

ETV3 = target: T9, ETV3 (Homo sapiens, UniProt P41162-2 1-143)
T9 sequence: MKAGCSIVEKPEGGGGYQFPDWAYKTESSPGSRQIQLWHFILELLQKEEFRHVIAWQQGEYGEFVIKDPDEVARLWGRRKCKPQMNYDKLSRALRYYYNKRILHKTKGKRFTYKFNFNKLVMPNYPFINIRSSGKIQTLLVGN
How it was run: as §1

ETV6 = ETV6 (Homo sapiens, UniProt P41212 1-452)
How it was run: as §1

Chain of ETV5 (P41161 whole entry): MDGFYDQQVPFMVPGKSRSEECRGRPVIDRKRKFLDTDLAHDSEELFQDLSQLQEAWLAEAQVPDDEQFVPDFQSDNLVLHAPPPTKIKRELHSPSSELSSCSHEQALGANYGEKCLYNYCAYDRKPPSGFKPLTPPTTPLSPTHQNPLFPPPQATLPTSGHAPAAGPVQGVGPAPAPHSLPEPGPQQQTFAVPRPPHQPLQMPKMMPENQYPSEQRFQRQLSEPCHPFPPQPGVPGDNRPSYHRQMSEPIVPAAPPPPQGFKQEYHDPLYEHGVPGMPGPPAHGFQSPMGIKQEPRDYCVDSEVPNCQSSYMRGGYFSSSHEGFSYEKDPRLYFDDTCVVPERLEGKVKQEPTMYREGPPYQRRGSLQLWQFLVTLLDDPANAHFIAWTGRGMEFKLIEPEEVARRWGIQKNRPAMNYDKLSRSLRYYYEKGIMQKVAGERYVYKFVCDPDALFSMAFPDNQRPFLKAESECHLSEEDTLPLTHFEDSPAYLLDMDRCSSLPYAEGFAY
Chain of ETV1 (P50549 whole entry): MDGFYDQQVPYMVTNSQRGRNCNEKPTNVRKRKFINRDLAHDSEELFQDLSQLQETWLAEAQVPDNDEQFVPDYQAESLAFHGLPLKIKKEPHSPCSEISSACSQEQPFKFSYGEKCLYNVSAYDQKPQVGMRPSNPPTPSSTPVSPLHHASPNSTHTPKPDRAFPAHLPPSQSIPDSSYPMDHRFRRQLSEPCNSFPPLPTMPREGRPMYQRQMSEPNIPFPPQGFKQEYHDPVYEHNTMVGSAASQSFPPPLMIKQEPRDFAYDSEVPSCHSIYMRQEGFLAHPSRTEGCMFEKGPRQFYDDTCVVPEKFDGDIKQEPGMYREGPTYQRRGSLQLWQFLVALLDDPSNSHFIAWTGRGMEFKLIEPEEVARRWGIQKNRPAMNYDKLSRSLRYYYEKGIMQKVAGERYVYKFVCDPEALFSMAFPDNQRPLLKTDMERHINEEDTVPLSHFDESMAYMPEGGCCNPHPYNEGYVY
Chain of SPIB (Q01892 whole entry): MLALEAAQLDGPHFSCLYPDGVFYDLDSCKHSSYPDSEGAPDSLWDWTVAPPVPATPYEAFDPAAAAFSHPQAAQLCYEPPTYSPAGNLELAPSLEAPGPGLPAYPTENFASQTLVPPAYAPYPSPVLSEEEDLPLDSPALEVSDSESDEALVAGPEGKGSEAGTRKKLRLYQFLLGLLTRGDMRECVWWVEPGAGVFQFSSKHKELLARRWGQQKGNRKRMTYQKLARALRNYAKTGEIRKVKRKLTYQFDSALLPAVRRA
Chain of ETV6 (P41212 whole entry): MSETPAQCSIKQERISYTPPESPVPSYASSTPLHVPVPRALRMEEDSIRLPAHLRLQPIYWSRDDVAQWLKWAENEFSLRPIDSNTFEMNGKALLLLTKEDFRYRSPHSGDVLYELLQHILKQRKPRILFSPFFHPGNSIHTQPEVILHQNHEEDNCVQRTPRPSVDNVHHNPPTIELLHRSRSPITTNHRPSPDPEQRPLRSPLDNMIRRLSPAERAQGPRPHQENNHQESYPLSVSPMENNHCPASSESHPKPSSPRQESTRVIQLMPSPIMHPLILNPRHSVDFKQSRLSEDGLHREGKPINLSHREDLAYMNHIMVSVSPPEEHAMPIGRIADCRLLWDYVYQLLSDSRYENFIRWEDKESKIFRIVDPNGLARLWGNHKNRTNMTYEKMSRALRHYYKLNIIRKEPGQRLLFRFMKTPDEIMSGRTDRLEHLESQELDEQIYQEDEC

## CCCGGT
FLI1
  binding signal: 1.01 fold enrichment (6-mer frequency, TF over GST control)
ERG
  binding signal: 1.09 fold enrichment (6-mer frequency, TF over GST control)
EHF
  binding signal: 1.14 fold enrichment (6-mer frequency, TF over GST control)
SPIB
  binding signal: 1.01 fold enrichment (6-mer frequency, TF over GST control)
FEV
  binding signal: 1.04 fold enrichment (6-mer frequency, TF over GST control)
ETV5
  binding signal: 1.09 fold enrichment (6-mer frequency, TF over GST control)
SPIC
  binding signal: 1.07 fold enrichment (6-mer frequency, TF over GST control)
ETV1
  binding signal: 1.07 fold enrichment (6-mer frequency, TF over GST control)
ETV3L
  binding signal: 1.01 fold enrichment (6-mer frequency, TF over GST control)
ETS2
  binding signal: 1.04 fold enrichment (6-mer frequency, TF over GST control)
SPDEF
  binding signal: 1.11 fold enrichment (6-mer frequency, TF over GST control)
ETV3
  binding signal: 1.09 fold enrichment (6-mer frequency, TF over GST control)
ETV6
  binding signal: 1 fold enrichment (6-mer frequency, TF over GST control)
